Reference: the supplement of paper PMC6555819

What was measured:
Test in all cases: PBM binding z-score (relative to random genomic background probes); higher = stronger binding; sequences stand for … in GC…GCGATTGACAGCGTAGAATGAAGG
[1] = test system: PPARg:RXRa IVT, anti-PPARg (NR concentration 270 nM, RXRa partner concentration 90 nM)
Summary of the method: (§1)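 The probes on custom Agilent 4×180K protein-binding microarrays were double-stranded, with 34-nt variable regions bearing direct-repeat seeds, single-nucleotide variants, half-site ablations and random human genomic background sequences. Incubation lasted 1 h with ligand-free nuclear receptor dimers in PBS pH 7.4, 2% milk, 0.02% Triton X-100, 1 mM DTT, 0.2 mg/mL BSA and 0.4 mg/ml salmon testes DNA. Antibodies against each partner (one per run) detected bound dimers, and fluorescence scans were regression-normalized. Binding z-scores take the random background probes as reference.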

[2] = test system: PPARg DBDmut:RXRa IVT, anti-PPARg (DBD mutation: PPARg1 K132A/R137A, NR concentration 270 nM, RXRa partner concentration 90 nM)
Summary of the method: as §1

[3] = test system: PPARg DBDmut IVT, anti-PPARg (DBD mutation: PPARg1 K132A/R137A, NR concentration 270 nM)
Summary of the method: as §1

[4] = test system: PPARg homodimer (NR concentration 180 nM)
Summary of the method: as §1

[5] = test system: PXR:RXRa (NR concentration 270 nM, RXRa partner concentration 90 nM)
Summary of the method: as §1

[6] = test system: PXR homodimer (NR concentration 270 nM)
Summary of the method: as §1

[7] = test system: RARa:RXR (NR concentration 270 nM, RXRa partner concentration 90 nM)
Summary of the method: as §1

[8] = test system: RARa homodimer (NR concentration 270 nM)
Summary of the method: as §1

[9] = test system: RARb homodimer (NR concentration 270 nM)
Summary of the method: as §1

[10] = test system: RARb:RXRa (NR concentration 270 nM, RXRa partner concentration 90 nM)
Summary of the method: as §1

CGTCCAAGGTCACGGTCAGTGAAAGAGACTCGAA
PBM binding z-score [1]: 5.66 | PBM binding z-score [2]: 1.95 | PBM binding z-score [3]: 0.958 | PBM binding z-score [4]: 4.68 | PBM binding z-score [5]: 4.93 | PBM binding z-score [6]: 0.843 | PBM binding z-score [7]: 6.25 | PBM binding z-score [8]: 2.14 | PBM binding z-score [9]: 4.71

CAAAATAGGTCAAAGGTCAAAGTCGAGCCAACCA
PBM binding z-score [1]: 8.59 | PBM binding z-score [2]: 3.03 | PBM binding z-score [3]: 1.57 | PBM binding z-score [4]: 4.96 | PBM binding z-score [5]: 7.32 | PBM binding z-score [6]: 2.02 | PBM binding z-score [7]: 9.14 | PBM binding z-score [8]: 3.71 | PBM binding z-score [9]: 5.5

CCTTAGGGGTCAAGGTTATAGCACGGGTGGTACG
PBM binding z-score [1]: 5.19 | PBM binding z-score [2]: 1.1 | PBM binding z-score [3]: 0.837 | PBM binding z-score [4]: 4.4 | PBM binding z-score [5]: 6.23 | PBM binding z-score [6]: 1.1 | PBM binding z-score [8]: 2.38 | PBM binding z-score [9]: 5.11

CGTCAAAGGTCAAGGTCAGTGAAAGAGACTCGAA
PBM binding z-score [1]: 6.36 | PBM binding z-score [2]: 3.41 | PBM binding z-score [3]: 4.07 | PBM binding z-score [4]: 6.26 | PBM binding z-score [5]: 6.26 | PBM binding z-score [6]: 1.8 | PBM binding z-score [7]: 6.98 | PBM binding z-score [8]: 4.06 | PBM binding z-score [9]: 5.34

ATCAAAAGGTCGAGGTGAGTATAGAGAAAGGGAA
PBM binding z-score [1]: 2.79 | PBM binding z-score [2]: 1.63 | PBM binding z-score [3]: 1.54 | PBM binding z-score [4]: 2.27 | PBM binding z-score [5]: 2.86 | PBM binding z-score [6]: 1.09 | PBM binding z-score [8]: 1.57 | PBM binding z-score [10]: 4.53 | PBM binding z-score [9]: 3.28

TTACCAAGGTCAAGGTCGTTGATCCCTCTGTAGA
PBM binding z-score [1]: 5.09 | PBM binding z-score [2]: 1.64 | PBM binding z-score [3]: 0.631 | PBM binding z-score [4]: 4.12 | PBM binding z-score [5]: 5.31 | PBM binding z-score [6]: 2.27 | PBM binding z-score [7]: 5.57 | PBM binding z-score [8]: 1.71 | PBM binding z-score [9]: 4.86

CGTCAAAGTTCAAGGTCACGTAACAGAAAGCAGC
PBM binding z-score [1]: 4.54 | PBM binding z-score [2]: 0.668 | PBM binding z-score [3]: 0.649 | PBM binding z-score [4]: 4.73 | PBM binding z-score [5]: 6.25 | PBM binding z-score [6]: 4.18 | PBM binding z-score [7]: 5.79 | PBM binding z-score [8]: 3.09 | PBM binding z-score [9]: 5.56

CCTACTGGGCCATTCAGAGGGCATTGATCATATG
PBM binding z-score [1]: 3.43 | PBM binding z-score [2]: -0.276 | PBM binding z-score [3]: -0.131 | PBM binding z-score [4]: 0.0332 | PBM binding z-score [6]: -0.0942 | PBM binding z-score [7]: 0.0322 | PBM binding z-score [8]: -0.556 | PBM binding z-score [10]: 1.09 | PBM binding z-score [9]: 1.27

CGTCAAAGGTCAGCAGGTCAGTGAAAGCGACGTG
PBM binding z-score [1]: 5.73 | PBM binding z-score [2]: 1.7 | PBM binding z-score [3]: 1.47 | PBM binding z-score [4]: 7.06 | PBM binding z-score [5]: 5.39 | PBM binding z-score [6]: 0.608 | PBM binding z-score [8]: 4.86 | PBM binding z-score [9]: 5.42

TCTAGTCGGTCAAAGGTCACACACTCGAAATGCG
PBM binding z-score [1]: 6.92 | PBM binding z-score [2]: 1.34 | PBM binding z-score [3]: 1.59 | PBM binding z-score [4]: 5.59 | PBM binding z-score [5]: 6.26 | PBM binding z-score [6]: 1.5 | PBM binding z-score [8]: 2.61 | PBM binding z-score [10]: 5.34 | PBM binding z-score [9]: 5.22
